PostGolgi ctrl: growth inhibition of yeast control strain, primary screen, counter-screen for post-Golgi transport modulator project; efflux-deficient yeast background strain, growth absorbance A615, 16 h; inhibition, % at 10 µM; 98,000 tested, 5% active; AID 738, 2007
PostGolgi yeast: phenotypic screen on post-Golgi transport, primary screen | AID 739, 2007 | 98,000 tested, 0.9% active | inhibition, % at 10 µM | post-Golgi transport phenotypic cell assay;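 note: yeast cells grown in 1536-well plates; yeast grown about 18 h at 30C before absorbance read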
D1 mod: D1 CRE-luciferase signal change, two-sided – cell-based, HEK293 D1, dopamine EC30, D1 allosteric modulator project, primary screen | D(1A) dopamine receptor (Homo sapiens), P21728 | dopamine EC30 potentiation; actives deviate in either direction | B-score at 10 µM | 58,000 tested, 5.9% active | AID 641, 2007;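 active = luminescence count or its row- and column-corrected plate score outside the 99.7% band of the plate's sample wells, on either side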
Target sequence (P21728 whole entry, looked up): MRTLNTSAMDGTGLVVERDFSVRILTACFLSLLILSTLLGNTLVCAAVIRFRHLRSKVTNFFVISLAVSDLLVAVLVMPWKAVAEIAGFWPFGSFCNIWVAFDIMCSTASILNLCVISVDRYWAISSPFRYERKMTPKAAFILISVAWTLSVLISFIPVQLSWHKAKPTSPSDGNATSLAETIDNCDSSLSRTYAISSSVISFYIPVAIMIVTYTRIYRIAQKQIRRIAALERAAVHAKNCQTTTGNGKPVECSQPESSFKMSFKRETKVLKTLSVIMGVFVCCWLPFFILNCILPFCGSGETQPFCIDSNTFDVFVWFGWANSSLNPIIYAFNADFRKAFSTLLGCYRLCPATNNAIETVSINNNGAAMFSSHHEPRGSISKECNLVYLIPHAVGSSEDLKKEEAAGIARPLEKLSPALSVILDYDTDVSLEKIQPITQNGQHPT
hDAT+cocaine: changed hDAT dopamine uptake under cocaine IC80, either direction, primary screen, cocaine antagonist project, cell-based, LLC-PK1 hDAT, [14C]-dopamine uptake, MLSMR. Sodium-dependent dopamine transporter (Homo sapiens), Q01959. LLC-PK1 hDAT cells, [14C]-dopamine uptake with cocaine IC80; actives deviate in either direction. B-score at 10 µM. 110,000 tested, 1.3% active. AID 449768, 2010;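 active = Z score or B-score, a plate-position-corrected score, falls beyond the plate's 99.7% confidence bounds, in either direction; inactive = both scores lie inside the 99.7% bounds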;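 note: scored against the spread of the other compound wells on the same plate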
Cav3 T inh: Cav3.2 calcium influx blockers – cell-based, Fluo-4 calcium fluorescence, FDSS, MLSMR library, primary screen. Voltage-dependent T-type calcium channel subunit alpha-1H (Homo sapiens), O95180. Cav3.2-expressing cells; active compounds read low. B-score at 10 µM. 100,000 tested, 4% active;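 active = single-dose well whose peak fluorescence ratio is a statistical outlier from its plate by either plate-standardised score or position-corrected B-score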
PLAP activator: PLAP enzyme activators, biochemical, luminescence, HTS; Alkaline phosphatase, placental type (Homo sapiens), P05187; AID 696, 2007; activation fold at 20 µM; 96,000 tested, 1.2% active; purified PLAP enzyme, luminescent substrate read-out; active compounds read high; in the data active = activation fold above about 2
Starred values were filed as active, the others as inactive. Most compounds without a hit are left out; they make up all but 12% or so of the library. Cut-off read from the data, not from the text of the source, unless noted: active = inhibition above about 30%; inactive = the rest.

Results for N/C(Cc1cccs1)=N\OC(=O)COc1ccc(Cl)cc1Cl ?
PostGolgi ctrl: 1.1; PostGolgi yeast: -1.1; hDAT+cocaine: 0.414; Cav3 T inh: 0.253; PLAP activator: 0.9

Results for O=c1c2ccccc2nc(-c2ccc(Br)cc2)n1Cc1ccccc1 ?
PostGolgi ctrl: 52.3*; PostGolgi yeast: 8.5; hDAT+cocaine: -0.184; Cav3 T inh: -2.41; PLAP activator: 1

Results for Cc1ccccc1-c1nc(CN2CCC(C(=O)NCCC3=CCCCC3)CC2)c(C)o1 ?
PostGolgi ctrl: 8.9; PostGolgi yeast: 1.9; D1 mod: 1.17; hDAT+cocaine: 0.0369; Cav3 T inh: -7.14*; PLAP activator: 2.3*

Results for O=C(c1ccccc1)c1sc(N2CCCCCC2)nc1-c1ccccc1 ?
PostGolgi ctrl: 32.6*; PostGolgi yeast: -4.7; hDAT+cocaine: 2.07; Cav3 T inh: -0.647; PLAP activator: 1.1

What do the screens show for `Cn1c(SCC(=O)Nc2cc(=O)n(C)c(=O)n2C)nnc1-c1cccs1`?
PLAP activator: 1.2

What do the screens show for `CSc1ccccc1C(=O)NCc1ccc2c(c1)OCO2`?
PostGolgi ctrl: -2.7; PostGolgi yeast: -7.9; D1 mod: 0.0676; hDAT+cocaine: 0.303; Cav3 T inh: 0.332; PLAP activator: 0.8

Results for COc1ccc(OCCn2c(=N)n(CCO)c3ccccc32)cc1 ?
PostGolgi ctrl: 6.0; PostGolgi yeast: -1.0; D1 mod: 0.0564; hDAT+cocaine: 0.748; Cav3 T inh: -0.303; PLAP activator: 1.2

How did CC1CCCN(C(=O)CSCC(=O)N=c2sc3ccccc3n2C)C1 (stereo not drawn) do in these assays?
PostGolgi ctrl: 13.8; PostGolgi yeast: 18.6; D1 mod: 0.453; hDAT+cocaine: 2.69*; Cav3 T inh: 1.12; PLAP activator: 1.8

What do the screens show for `CC1(C)CC(=O)C2=C(C1)OC(N)=C(C#N)C2c1ccc(OC(=O)N2CCOCC2)cc1` (stereo not drawn)?
PostGolgi ctrl: 6.4; PostGolgi yeast: -4.8; D1 mod: -0.0294; hDAT+cocaine: 0.399; Cav3 T inh: 0.778; PLAP activator: 1.3

What do the screens show for `CCOc1ccc(S(=O)(=O)N/N=C2/CC(c3ccccc3)Oc3ccccc32)cc1` (stereo not drawn)?
PostGolgi ctrl: 7.1; PostGolgi yeast: 22.9; hDAT+cocaine: 0.364; Cav3 T inh: -7.13*; PLAP activator: 1.4

What do the screens show for `O=C(CCCOc1ccc(Cl)cc1Cl)Nc1cccnc1`?
PostGolgi ctrl: 39.5*; PostGolgi yeast: 69.0*; PLAP activator: 0.7

How did CCn1ccnc1C(O)c1ccccc1OC (stereo not drawn) do in these assays?
hDAT+cocaine: -0.278; Cav3 T inh: 0.0345

Results for Cc1ccc(Nc2nc(N3CCOCC3)c3ccccc3n2)cc1 ?
PostGolgi ctrl: 10.7; PostGolgi yeast: -2.1; D1 mod: -5.8*; hDAT+cocaine: 1.62; Cav3 T inh: -0.188; PLAP activator: 1.2

What do the screens show for `CC1Cc2nc(SCC(=O)Nc3ccc4c(c3)OCO4)n(-c3ccc(F)cc3)c(=O)c2S1` (stereo not drawn)?
D1 mod: -0.0635; hDAT+cocaine: 0.526; Cav3 T inh: 0.622

How did O=C(Nc1ncc(Cc2cccc(Cl)c2)s1)c1cccs1 do in these assays?
PostGolgi ctrl: 47.2*; PostGolgi yeast: 1.4; hDAT+cocaine: -0.05; Cav3 T inh: -3.34; PLAP activator: 0.9

Results for CCOC(=O)Cc1csc(SCC(=O)Nc2cccc(Cl)c2)n1 ?
PostGolgi ctrl: 3.9; PostGolgi yeast: -1.1; hDAT+cocaine: -0.0257; Cav3 T inh: -3.81*; PLAP activator: 1

How did COc1ccc(OC)c2c(C)cc(N3CCCN(C)CC3)nc12 do in these assays?
PostGolgi ctrl: 6.3; PostGolgi yeast: -0.8; hDAT+cocaine: -0.385; Cav3 T inh: 0.0661; PLAP activator: 1.5

What do the screens show for `CCOC(=O)N1CCC(n2c(SCC(=O)c3ccccc3)nc3ccsc3c2=O)CC1`?
PostGolgi ctrl: 0.1; PostGolgi yeast: -3.5; hDAT+cocaine: -0.183; Cav3 T inh: -0.54; PLAP activator: 1

Results for Cc1nonc1OC(C)CNc1ccc([N+](=O)[O-])cc1 (stereo not drawn) ?
PostGolgi ctrl: 35.1*; PostGolgi yeast: -1.1; hDAT+cocaine: -0.199; Cav3 T inh: -1.97; PLAP activator: 1

What do the screens show for `Cc1cc(NC(=O)CSc2nc3ccc(Cl)cc3[nH]2)no1`?
PostGolgi ctrl: 13.5; PostGolgi yeast: 4.0; hDAT+cocaine: -0.3; Cav3 T inh: -0.906; PLAP activator: 2.7*

What do the screens show for `Cc1ccc(NC(=O)c2ocnc2C)cc1Cl`?
PostGolgi ctrl: 10.7; PostGolgi yeast: -7.8; D1 mod: 0.323; hDAT+cocaine: 0.7; Cav3 T inh: 0.173; PLAP activator: 0.9

What do the screens show for `CCN1C(=O)C(CC(=O)Nc2ccc(Br)cc2)N(CCCc2ccccc2)C1=S` (stereo not drawn)?
PostGolgi ctrl: 22.2; PostGolgi yeast: 23.4; hDAT+cocaine: -0.787; Cav3 T inh: -4.47*; PLAP activator: 1

Results for CCn1c(-c2cc3c(C(F)(F)F)nn(C)c3s2)n[nH]c1=S ?
PostGolgi ctrl: 40.6*; PostGolgi yeast: 4.4; hDAT+cocaine: -1.31; Cav3 T inh: 0.321; PLAP activator: 0.9

What do the screens show for `N#Cc1ccc(CSc2nnc(-c3cccs3)n2-c2ccccc2)cc1`?
PostGolgi ctrl: 43.2*; PostGolgi yeast: -4.5; D1 mod: 1.07; hDAT+cocaine: 2.05; Cav3 T inh: -5.82*; PLAP activator: 1.1

What do the screens show for `Cc1ccc(-n2c(O)c(C=Nc3ccc4c(c3)OCO4)c3ccccc3c2=O)cc1C`?
PostGolgi ctrl: 7.3; PostGolgi yeast: 0.9; hDAT+cocaine: -0.984; Cav3 T inh: -1.61; PLAP activator: 1.2

What do the screens show for `Cc1cc(Nc2cccc(C(F)(F)F)c2)n2nc(C)nc2n1`?
PostGolgi ctrl: 16.3; PostGolgi yeast: -1.6; D1 mod: 0.958; hDAT+cocaine: -0.948; Cav3 T inh: 0.417; PLAP activator: 0.9

How did COC(=O)c1ccc(N2CCC(c3cc(-c4ccc(OC)cc4)n[nH]3)CC2)c([N+](=O)[O-])c1 do in these assays?
PostGolgi ctrl: 27.1; PostGolgi yeast: 7.7; hDAT+cocaine: 0.933; Cav3 T inh: -0.494; PLAP activator: 1.2
